Measured values from the supplement of paper PMC6555819.

Tests used:
Experiment in all cases: PBM binding z-score (relative to random genomic background probes); higher = stronger binding; sequences stand for … in GC…GCGATTGACAGCGTAGAATGAAGG
[1] = system: FXR:RXRa (NR concentration 270 nM, RXRa partner concentration 90 nM)
Outline: (§1)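 Regression normalization was applied to scanned fluorescence from custom Agilent 4×180K protein-binding microarrays. Before scanning, arrays were incubated 1 h with ligand-free nuclear receptor dimers, and binding was detected with antibodies against each partner (one per run). Binding z-scores use the random background probes as reference.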

[2] = system: LXRa:RXRa (NR concentration 270 nM, RXRa partner concentration 90 nM)
Outline: as §1

[3] = system: LXRa homodimer (NR concentration 270 nM)
Outline: as §1

[4] = system: LXRb:RXRa (NR concentration 270 nM, RXRa partner concentration 90 nM)
Outline: as §1

[5] = system: LXRb homodimer (NR concentration 270 nM)
Outline: as §1

[6] = system: PPARa:RXRa (NR concentration 270 nM, RXRa partner concentration 90 nM)
Outline: as §1

[7] = system: PPARg:RXRa (NR concentration 180 nM, RXRa partner concentration 90 nM)
Outline: as §1

[8] = system: PPARg:RXRa 270nM:90nM, anti-RXR (NR concentration 270 nM, RXRa partner concentration 90 nM)
Outline: as §1

[9] = system: PPARg:RXRa 30nM:10nM, anti-RXR (NR concentration 30 nM, RXRa partner concentration 10 nM)
Outline: as §1

[10] = system: PPARg:RXRa 90nM:30nM, anti-RXR (NR concentration 90 nM, RXRa partner concentration 30 nM)
Outline: as §1

[11] = system: PPARg:RXRa DBDmut IVT, anti-RXR (DBD mutation: RXRa K156A/R161A, NR concentration 270 nM, RXRa partner concentration 90 nM)
Outline: as §1

[12] = system: PPARg:RXRa IVT, anti-PPARg (NR concentration 270 nM, RXRa partner concentration 90 nM)
Outline: as §1

[13] = system: PPARg DBDmut:RXRa IVT, anti-PPARg (DBD mutation: PPARg1 K132A/R137A, NR concentration 270 nM, RXRa partner concentration 90 nM)
Outline: as §1

[14] = system: PPARg DBDmut IVT, anti-PPARg (DBD mutation: PPARg1 K132A/R137A, NR concentration 270 nM)
Outline: as §1

[15] = system: PPARg homodimer (NR concentration 180 nM)
Outline: as §1

[16] = system: PXR:RXRa (NR concentration 270 nM, RXRa partner concentration 90 nM)
Outline: as §1

[17] = system: PXR homodimer (NR concentration 270 nM)
Outline: as §1

[18] = system: RARa:RXR (NR concentration 270 nM, RXRa partner concentration 90 nM)
Outline: as §1

[19] = system: RARa homodimer (NR concentration 270 nM)
Outline: as §1

[20] = system: RARb:RXRa (NR concentration 270 nM, RXRa partner concentration 90 nM)
Outline: as §1

| Sequence | PBM binding z-score [1] | PBM binding z-score [2] | PBM binding z-score [3] | PBM binding z-score [4] | PBM binding z-score [5] | PBM binding z-score [6] | PBM binding z-score [7] | PBM binding z-score [8] | PBM binding z-score [9] | PBM binding z-score [10] | PBM binding z-score [11] | PBM binding z-score [12] | PBM binding z-score [13] | PBM binding z-score [14] | PBM binding z-score [15] | PBM binding z-score [16] | PBM binding z-score [17] | PBM binding z-score [18] | PBM binding z-score [19] | PBM binding z-score [20] |
| --- | --- | --- | --- | --- | --- | --- | --- | --- | --- | --- | --- | --- | --- | --- | --- | --- | --- | --- | --- | --- |
| ATCTCTAGGTGACAAGTTCAGTGAAAGAGAGGAC | 0.297 | 0.503 | 0.114 | 0.645 | 0.171 | 2.58 | 3.19 | 3.1 | 1.46 | 2.43 | 4.9 | 4.99 | 1.89 | 2.47 | 0.963 | 1.33 | 1.38 | 0.974 | 0.324 | 2.12 |
| TAGCCTAGGTCAGAGCGGGCCAGTATACGCTATA | 1.24 | 0.815 | -0.692 | 0.501 | -1.17 | 1.42 | 0.573 | 0.718 | -0.359 | 0.201 | 0.635 | 1.65 | -0.73 | -0.204 | 0.133 | 0.376 | -0.362 | 0.867 | -1.12 | 2.85 |
| AGAATGAGGTTAATAAGATCAGGGAATTGCGGTC | 1.38 | 1.15 | 0.213 | 1.24 | 0.00596 | 2.74 | 1.75 | 2.22 | 0.516 | 1.58 | 3.37 | 2.89 | 0.759 | 0.384 | 1.23 | 1.06 | 0.151 | 1.48 | 0.329 | 1.58 |
| CCTACTAGGCCAAGGTCATTGATCAGTCAAAGCA | 3.42 | 3.71 | 2.03 | 3.21 | 0.097 | 4.66 | 4.96 | 4.59 | 2.19 | 4.42 | 5.34 | 4.8 | 0.0145 | 0.199 | 1.67 | 3.52 | 1.98 | 3.68 | 0.849 | 3.62 |
| CCTTACGGGTCACTACAGGTTATAGCATCGGAGT | 4.92 | 8 | 2.22 | 6.14 | 0.211 | 4.69 | 3.41 | 3.84 | 1.46 | 2.62 | 2.72 | 3.21 | 0.858 | 0.751 | 1.99 | 4.52 | 0.327 | 4.47 | 1.02 | 3.91 |
| CAAACTAGGTCACGACAGGTCAAAGTCGAATGAC | 6.86 | 7.66 | 5.39 | 6.7 | 0.955 | 6.08 | 9.79 | 7.85 | 6.54 | 8.02 | 8.69 | 9.13 | 4.46 | 5.24 | 4.07 | 6.3 | 0.87 | 6.14 | 1.65 | 5.04 |
| AGAATGAGGTTATACGTAGTTCAGGGAAGAAAGT | 2.23 | 3.06 | 0.289 | 1.93 | -0.31 | 3.55 | 1.85 | 2.29 | 0.654 | 1.49 | 3.46 | 2.53 | 1.03 | 0.605 | 0.814 | 3.07 | 0.774 | 2.66 | 0.46 | 1.96 |
| CGAACTAGGTCAGGGACAGTGAATCTCCGCACGC | 1.19 | 0.726 | -0.107 | 0.458 | -0.639 | 3.59 | 5.89 | 4.71 | 2.38 | 4.17 | 7.43 | 7.24 | 1.27 | 0.491 | 0.781 | 0.326 | -0.0952 | 0.867 | -0.305 | 3.18 |
| TCTTGTAGATAAATAGAGGTTAAGAAAGTGCGCT | 1.41 | 3.4 | 1.55 | 1.9 | 0.214 | 1.73 | 0.624 | 1.83 | 2.94 | 2.84 | 2.53 | 0.875 | 1.18 | 0.956 | 0.0767 | 2.77 | 0.529 | 1.8 | 1.33 | 0.915 |
| TATTGTAGATCAGCAGGTTAAGAAAGCTGGCCAA | -0.221 | -0.214 | -0.56 | -0.0553 | -0.105 | 0.342 | -0.269 | 0.483 | -0.249 | 0.429 | -0.472 | 0.909 | 0.264 | -0.14 | -0.31 | -0.184 | -0.219 | -0.00412 | -0.421 | -0.104 |
| AGTCAAAGTTCATCTAGGCAACGTAAGATATGCT | 6.17 | 6.15 | 4.67 | 3.78 | 1.77 | 4.92 | 6.47 | 6.11 | 3.4 | 5.44 | 0.192 | 3.08 | 1.23 | 0.857 | 2.59 | 5.11 | 4.94 | 3.62 | 0.925 | 5.1 |
| AGTCAAAGCTCAGGACGAGGTAACGTAAAGCACG | -0.244 | -0.551 | -0.393 | -0.561 | -0.87 | -0.301 | 0.722 | -0.305 | -0.133 | -0.117 | -0.71 | -0.0403 | -0.126 | -0.455 | 0.053 | -0.435 | -0.405 | 0.159 | -0.547 | -0.0865 |
| TCATATAGGTAAAAGGTGACAGTCGGTGTGGTAA | 1.88 | 1.46 | -0.178 | 1.61 | 0.00468 | 5.19 | 9.43 | 8.82 | 8.45 | 9.66 | 5.71 | 5.54 | 2.29 | 1.71 | 1.76 | 1.36 | 1.05 | 2.14 | 1.41 | 1.7 |
| GCTTGTAGATCAAGGTTACGAAAGACTAAGCTAA | 0.195 | 1.01 | -0.347 | 0.883 | -0.378 | 1.97 | 0.804 | 1.64 | 0.408 | 1.13 | 1.65 | 1.67 | -0.122 | -0.483 | 0.354 | 0.724 | -0.00407 | 1.23 | 0.273 | 0.947 |
